Laboratory results taken from PubChem BioAssay (NCATS).
Inconclusive results are not listed. Unmarked numbers belong to inactive results. Calls of active or inactive are those of the source. Calls follow the shape of the dose curve; as a rule, active = well fitted inhibition curve with a large enough effect; inconclusive = small, poorly fitted or top-dose-only effect; inactive = flat fitted curve, though single readings scatter.
% is scaled to controls: 0 for no effect and ±100 for the full control effect; potency is read from the fitted curve at half-maximal effect.

These compounds were tested on HEK293 (assay: Cytotoxic Profiling of Annotated Libraries Using Quantitative High-Throughput Screening (AID 1296008; also: nearly all actives have a fitted effect of over 60% in size)). Details: Five cell lines viability, CellTiter-Glo ATP luminescence, 48-72 h; max response: hits give low values.
In short: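 Cytotoxicity was measured as CellTiter-Glo ATP luminescence, read after 10 min at room temperature. Compound treatment of the cells lasted 48 or 72 hr at 37 degrees Celsius in a qHTS format.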
In the case of `O=C(O)C1CN(Cc2ccc(-c3nc4cc(Cc5ccccc5F)ccc4s3)c(F)c2)C1`, the max response is reported as -0.852%. With `CC[C@]12C=CCN3CC[C@@]4(c5cc([C@@]6(C(=O)OC)C[C@H]7C[C@@H](C(C)(F)F)CN(Cc8c6[nH]c6ccccc86)C7)c(OC)cc5N(C)[C@H]4[C@@](O)(C(=O)OC)[C@@H]1OC(C)=O)[C@@H]32` the Potency was 172 nM (active). Compound `COc1nc2sc(C(=O)NC3CC3)c(N)c2c(C)c1Cl` has a max response of -8.8%. Compound `COC1CC(O[C@H]2CC[C@@]3(C)C(CCC4C3[C@H](OC(C)=O)[C@@H](OC(=O)/C=C/c3ccccc3)[C@]3(C)C(C(C)=O)CC[C@]43O)C2)OC(C)C1OC1CC(OC)C(OC2CC(OC)C(OC3OC(C)C(OC4OC(CO)C(O)C(O)C4O)C(OC)C3O)C(C)O2)C(C)O1` (stereo partly specified) has a max response of -13.6%. `CC(C)=CCC/C(C)=C/CO[C@@H]1O[C@H](CO)[C@@H](OC(=O)/C=C/c2ccc(O)cc2)[C@H](O[C@@H]2O[C@@H](C)[C@H](O)[C@@H](O)[C@H]2O)[C@H]1O` showed a max response of 1.83%. Compound `COc1cc(/C=C/C(=O)O[C@H]2[C@H](O)[C@@H](CO)O[C@@]2(CO)O[C@H]2O[C@H](CO)[C@@H](O)[C@H](O)[C@H]2O)ccc1O` has a max response of 0.588%. `CC1CCC2(C(=O)O)CCC3(C)C(=CCC4C5(C)CCC(O)C(C)(CO)C5CCC43C)C2C1(C)O` (stereo unspecified) showed a max response of -24.2%. For `C=C1C[C@]23C[C@H]1CC[C@H]2[C@]1(C)CCC[C@@](C)(C(=O)O)[C@H]1[C@@H]3C(=O)O`, the max response was -6%. `OCC(CO[C@@H]1O[C@H](CO)[C@@H](O)[C@H](O)[C@H]1O)c1ccc2c(c1)OCO2` (stereo partly specified) showed a max response of -1.28%. With `C/C=C/C=C/C(=O)N1CC[C@]23c4ccccc4N[C@H]4N(C)c5cccc6c5[C@@]42CCN([C@H]6C2OC2(C)C)[C@H]13` (stereo partly specified) the max response was -2.78%. Compound `CC1OC(OC2C(C)OC(OC3C(OC(=O)C45CCC(C)(C)CC4C4=CCC6C7(C)CCC(OC8OC(C(=O)O)C(O)C(O)C8OC8OC(CO)C(O)C(OC9OC(C)C(O)C(O)C9O)C8O)C(C)(CO)C7CCC6(C)C4(C)CC5)OC(CO)C(O)C3O)C(O)C2O)C(O)C(O)C1O` (stereo unspecified) has a max response of 1.99%. Work on `CC(C)=CC/C=C(\C)[C@H]1CC[C@]2(C)[C@@H]1[C@H](O)C[C@@H]1[C@@]3(C)CC[C@H](O)C(C)(C)[C@@H]3[C@@H](O[C@@H]3O[C@H](CO)[C@@H](O)[C@H](O)[C@H]3O)C[C@]12C` yielded a max response of -11.4%. With `CC(C)=CCC(O)/C(C)=C/CO[C@@H]1O[C@H](CO)[C@@H](O)[C@H](O)[C@H]1O` (stereo partly specified) the max response was -0.719%. Work on `OC/C=C/c1ccc(O[C@@H]2O[C@H](CO)[C@@H](O)[C@H](O)[C@H]2O)cc1` yielded a max response of -1.19%. With `CC1(C)CC[C@]2(CO[C@@H]3O[C@H](CO)[C@@H](O)[C@H](O)[C@H]3O)[C@@H](O)C[C@]3(C)C(=CCC4[C@@]5(C)CC[C@H](O[C@@H]6O[C@H](CO[C@@H]7O[C@H](CO[C@@H]8OC[C@@H](O)[C@H](O)[C@H]8O)[C@@H](O)[C@H](O)[C@H]7O)[C@@H](O)[C@H](O)[C@H]6O)C(C)(C)C5CC[C@]43C)[C@@H]2C1` (stereo partly specified) the max response was -6.51%. `CN[C@@H]1[C@H](O[C@H]2[C@H](O[C@@H]3[C@@H](O)[C@H](O)[C@@H](N=C(N)N)[C@H](O)[C@H]3N=C(N)N)O[C@@H](C)[C@]2(O)C=O)O[C@@H](CO)[C@H](O)[C@H]1O` gave a max response of 4.73%. In the case of `CC(C)C1=CC2C(CC[C@]2(C)O)[C@](C)(O)CC1` (stereo partly specified), the max response is reported as -1.9%. In the case of `C[C@@H]1O[C@@H](O[C@H]2[C@H](O)[C@@H](C(=O)O)O[C@@H](O[C@H]3CC[C@@]4(C)C(CC[C@]5(C)C4CC=C4C6CC(C)(C)CC[C@]6(C(=O)O)CC[C@]45C)C3(C)C)[C@@H]2O[C@@H]2OC[C@@H](O)[C@H](O)[C@H]2O)[C@H](O)[C@H](O)[C@H]1O` (stereo partly specified), the max response is reported as -0.663%. With `CC(=O)OC1C(OC(=O)c2ccccc2)C2C(C)(C)CC(=O)CC2(C)C23CCC(C)(C2)C(O)CC13` (stereo unspecified) the max response was -15.7%. Work on `C=C[C@]1(C)C=C2CCC3C(C)(CCC[C@@]3(C)C(=O)O)C2CC1` (stereo partly specified) yielded a max response of 0.507%. With `Cc1cc(OCc2nnc(SC3CCCC3)n2-c2cccnc2)ccc1-c1ccc(S(C)(=O)=O)cc1` the Potency was 291 nM (active).
